Source: PubChem BioAssay (several laboratories)
Only some compounds are listed: those with a hit (about 32% of all), similar ones and a draw of the others.
CYP2C19 activ = activators of human cytochrome P450 2C19 | P33261 | activation factor at 5 µM | AID 1025 | recombinant CYP2C19, luciferin-H EGE luminescence; active compounds read high; 0 = fully inhibited enzyme, 1 = untreated enzyme | 96,000 tested, under 10 active;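 active = activation factor of at least 2 at 5 µM in the primary screen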;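 note: 0 = wells with 2.5 mM tranylcypromine and 1 = vehicle-only wells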
CYP2C9 activ = activators of human CYP2C9; P11712; recombinant CYP2C9, luciferin-H conversion, luminescence; active compounds read high; factor 1 = untreated enzyme, 0 = blocked; activation factor at 5 µM; hit rate 1.4% among 96,000; AID 1024;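 active = activation factor of 2 or more for CYP2C9 at a 5 µM dose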;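 note: 0 = sulfaphenazole-blocked wells and 1 = vehicle-only wells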
Target sequence (P11712 whole entry, looked up): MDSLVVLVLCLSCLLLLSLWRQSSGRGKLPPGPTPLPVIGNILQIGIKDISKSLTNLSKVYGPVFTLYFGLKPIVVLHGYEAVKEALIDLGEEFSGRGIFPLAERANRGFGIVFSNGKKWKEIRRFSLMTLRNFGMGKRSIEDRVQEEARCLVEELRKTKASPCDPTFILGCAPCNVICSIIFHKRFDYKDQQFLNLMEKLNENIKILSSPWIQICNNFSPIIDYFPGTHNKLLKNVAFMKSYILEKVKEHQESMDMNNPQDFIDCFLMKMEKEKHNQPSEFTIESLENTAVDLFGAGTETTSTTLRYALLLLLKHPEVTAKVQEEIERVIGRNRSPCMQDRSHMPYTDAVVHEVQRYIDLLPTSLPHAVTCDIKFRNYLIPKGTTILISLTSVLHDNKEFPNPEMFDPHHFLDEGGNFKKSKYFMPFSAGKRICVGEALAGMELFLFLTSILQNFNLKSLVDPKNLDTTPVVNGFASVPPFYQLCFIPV
PostGolgi yeast = growth inhibition of a yeast mutant, post-Golgi transport screen. post-Golgi transport phenotypic cell assay. inhibition, % at 10 µM. hit rate 0.9% among 98,000. AID 739;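 note: yeast cells grown in 1536-well plates; yeast grown about 18 h at 30C before absorbance read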
CYP2C9 inhib = blocks human cytochrome P450 2C9; P11712; CYP2C9 Supersomes, luciferin-H conversion, luminescence; inhibition, % at 5 µM; hit rate 20% among 96,000; AID 777;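 active = blocking of liver enzyme CYP2C9 beyond about 50% at 5 µM, limit read from the data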
PostGolgi ctrl = growth of the yeast control strain, post-Golgi counter-screen; efflux-deficient yeast background strain, growth absorbance A615, 16 h; inhibition, % at 10 µM; hit rate 5% among 98,000; AID 738
CYP2C19 inhib = blocks human cytochrome P450 2C19 | P33261 | hit rate 21% among 96,000 | AID 778 | inhibition, % at 5 µM | CYP2C19 Supersomes, luciferin-H EGE luminescence, 30 min;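 active = CYP2C19 inhibition above a set limit at 5 µM in the primary screen, cut at about 50% in these data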;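 note: plate controls were negative control wells for no effect and 2.5 mM tranylcypromine positive control for full effect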
Numbers without * were called inactive; . = no result given. Cut-off read from the data, not from the text of the source, unless noted: active = inhibition above about 30%; inactive = the rest.

SMILES	CYP2C19 activ	CYP2C9 activ	PostGolgi yeast	CYP2C9 inhib	PostGolgi ctrl	CYP2C19 inhib
CCOC(=O)N1CCN(C(=O)C2CCN(S(=O)(=O)c3ccc(C)cc3)CC2)CC1	0.9	1.4	-14	-35	-2	10
COC(=O)C1=CN(C2CC2)C=C(C(=O)OC)C1c1ccccc1OC	0.3	0.3	-4	66*	10	70*
COc1ccccc1-c1cc(C(=O)NCc2cccs2)no1	1	2.3*	2	-126	4	5
CC(=O)OCCn1c(=O)c2cc3c(=O)n(CCOC(C)=O)c(=O)c3cc2c1=O	1.1	1	-1	0	-10	-7
Cc1ccc(-c2nn(C)c(=O)c3ccccc23)cc1CNS(C)(=O)=O	0.9	2.3*	22	-135	9	6
COc1ccc(O)c(-c2[nH]ncc2C(=O)c2ccccc2C)c1	0.1	0.1	20	87*	7	90*
Cc1cccc(N(CC(=O)Nc2ccccc2F)S(C)(=O)=O)c1	0.1	0.3	-6	69*	0	92*
COc1ccc(C(=O)NCCn2cc(SCC(=O)N3CCOCC3)c3ccccc32)cc1	0.9	0.8	19	24	-1	14
O=C(NC1=NCCS1)c1ccc(Cl)c(S(=O)(=O)N2CCCCC2)c1	0.6	0.6	0	36	10	43
Oc1ccccc1CNc1ccc(Br)cn1	0.6	0.9	-13	14	19	41
O=S(=O)(CCSc1ccccn1)c1nc2ccccc2s1	0.6	1.4	-7	-43	25	45
CCOC(=O)N1CCN(C(=O)c2ccc3nc(N4CCCCC4)sc3c2)CC1	0.8	0.8	-2	15	6	22
COc1ccc(OC)c(C2=NO[C@@H]3C(=O)N(c4cc(Cl)ccc4OC)C(=O)[C@H]23)c1	0.4	0.8	0	23	7	62*
COc1cc(CC(=O)Nc2ncc(C)s2)cc(OC)c1OC	0.3	0.5	-14	54*	4	73*
CC(C)C(C(=O)Nc1ccc2c(c1)OCCO2)N1C(=O)c2ccccc2C1=O (stereo not given)	0.8	0.5	-4	49	3	22
CC12CCC(C(=O)NCc3ccc4c(c3)OCO4)(CC1=O)C2(C)C (stereo not given)	0.5	1	2	3	-1	47
CCOc1ccc(N2CCn3c2nc2c3c(=O)n(CCc3ccccc3)c(=O)n2C)cc1	1	0.8	.	22	.	2
Cc1cc2c3c(c1)C(C)(c1ccccc1)CC(C)(C)N3C(=O)C21C(C#N)=C(N)OC2=C1C(=O)CC(C)(C)C2 (stereo not given)	1	0.4	2	59*	13	5
C/C(CC1(O)C(=O)N(Cc2ccccc2)c2ccccc21)=N\O (stereo not given)	0.5	0.9	2	8	-5	50*
O=C(O)C1C2C=CC(C2)C1C(=O)NC1CCS(=O)(=O)C1 (stereo not given)	0.9	1	6	3	7	8
COc1ccc(-c2cc3nc(C)cc(N)n3n2)cc1	0.2	0.7	-16	30	1	77*
CCn1c(Cc2ccccc2)nnc1SCC(=O)Nc1ccc2c(c1)OCO2	0.4	0.5	-9	50	-1	62*
CCCCCCn1c(N(CC)CC)nc2c1c(=O)[nH]c(=O)n2C	0.8	0.9	12	9	12	19
CC(C)C(C(=O)Nc1cccnc1)N1C(=O)c2ccccc2C1=O (stereo not given)	0.7	0.4	9	63*	1	30
CCOC(=O)c1c(NC(NC(C)=O)C(Cl)(Cl)Cl)sc(C(C)=O)c1C (stereo not given)	0.6	0.5	13	54*	-2	38
SMILES	CYP2C19 activ	CYP2C9 activ	PostGolgi yeast	CYP2C9 inhib	PostGolgi ctrl	CYP2C19 inhib
CCOC(=O)C(NC(=O)CC)(Nc1ccc(S(=O)(=O)Nc2cc(C)on2)cc1)C(F)(F)F (stereo not given)	1	0.7	-1	30	5	3
O=c1[nH]c(C(F)(F)F)nc2c1nnn2Cc1ccccc1F	1	0.7	3	31	1	3
COc1ccc(CNC(=O)CSCc2cnn(-c3ccccc3)c2-n2cccc2)cc1	0	0	-8	98*	19	96*
O=C(Cn1cc(C(F)(F)F)ccc1=O)N1CCN(S(=O)(=O)c2ccc(Cl)cc2)CC1	1	0.9	-1	5	4	2
CCCCNC(=O)c1onc(CSc2ccccc2)c1C(=O)O	0.8	0.4	-5	57*	26	19
O=C(c1cccc(S(=O)(=O)N2CCCCC2)c1)N1CCCCC1	0.8	1	13	0	38*	22
CC(SCCc1ccccn1)C(=O)O (stereo not given)	0.8	1.1	.	-7	.	16
O=C(NC(=S)Nc1nc(-c2ccc(Br)cc2)cs1)c1cccnc1	1.1	0.7	-4	27	8	-11
COc1ccccc1NC(=O)CN1CCN(Cc2ccccc2)CC1	0.3	0.6	-9	36	14	72*
COc1cccc(NC(=O)c2nc3ncccn3n2)c1	1.2	2*	2	-95	0	-16
O=C1NCCCC1C(=O)N1CCN(C(=O)C2CCCNC2=O)CC1 (stereo not given)	1.2	1.1	.	-10	.	-17
CCc1nc(SCC(=O)c2ccc(C)c(C)c2)n[nH]1	0	2.3*	2	-133	0	97*
CC1CCc2c(sc(NC(=O)c3ccc(Cn4cc([N+](=O)[O-])cn4)o3)c2C#N)C1 (stereo not given)	1	1.1	-6	-9	38*	-2
Cc1cccc(NC(=S)N2CCN(Cc3ccc4c(c3)OCO4)CC2)c1C	0.9	1	6	0	15	14
CSC1=NCCN1C(=O)COc1ccc2ccccc2c1	0.1	0.7	0	32	8	88*
CSc1nc(C)c(CCOCc2ccccc2)c(=O)[nH]1	0.3	0.5	7	49	5	69*
CCOC(=O)C1Cn2c(nc3c(c2=O)C(C)(C)Cc2ccccc2-3)S1 (stereo not given)	0	0.1	22	88*	32*	97*
Cc1noc2ncnc(Sc3ccc(Cl)cc3)c12	0.2	0.9	13	10	8	79*
CCOC(=O)C1CCN(C(=O)CN(c2ccc3c(c2)OCCO3)S(C)(=O)=O)CC1	1	1	-9	-3	12	0
O=C(Nc1ccc(OC(=O)c2ccncc2)cc1)c1ccncc1	0.9	0.7	1	34	8	7
Fc1ccc(Cn2nnnc2CN2CCc3ccccc3C2)cc1	0.4	0.5	-4	47	7	58*
CCCCOC(=O)C1Cc2ccccc2C(=O)O1 (stereo not given)	0.2	0.8	4	24	6	85*
CCC(C)(C)n1nnnc1C(c1ccc(OC)c(OC)c1)N1CCN(c2ccc(OC)cc2)CC1 (stereo not given)	0.4	0.1	4	88*	6	57*
COc1ccc(C2C(C#N)=C(N)SC(N)=C2C#N)cc1OC	0.8	0.9	1	11	3	19
CCN(CC)c1ccc(NC(=O)CN2CCN(CC(=O)Nc3ccc(F)cc3)CC2)cc1	0.9	1.2	2	-16	1	14
CCN1C(=O)N(CN2CCOCC2)C2C1N(CN1CCOCC1)C(=O)N2CC (stereo not given)	1	0.9	.	14	.	0
